# Screening data deposited in PubChem by National Center for Advancing Translational Sciences (NCATS).
# In the library only some 1.7% were active in any assay of this set; here they are far more common.
# GLP1R cytotox – cytotoxicity in counter-screen for GLP-1R inverse agonists. HEK293 cAMP-luciferase reporter cells, luminescence, 24 h. Potency, µM (series often up to 38.3 µM), for the others: at the highest dose activity change, negative = inhibition, hits mostly inhibitors. 0.13% of 410,000 active. AID 624418;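 note: loss of luciferase light is scored as toxicity; potency is the fitted concentration of half-maximal effect; % is set by controls: 0 for no effect and ±100 for the full control effect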
#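 1536-well qHTS counterscreen of the MLSMR; 200 cells/uL, 12 h pre-incubation, 23 nL cpd, 24 h at 37 deg C 5% CO2, luciferase detection reagent, 12 min RT, luminescence. Inhibition = undesired.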
# GLP1R inv ag – acts as inverse agonist at human GLP-1 receptor; P43220; HEK293 GLP-1R CRE-luciferase, luminescence, 24 h; GLP-1R form is constitutively active; Potency, µM (series often up to 38.3 µM), without a hit: at the top dose activity change, negative = inhibition, actives largely listed as inhibitors; 1.6% of 410,000 active; AID 624417; note: potency is the fitted concentration of half-maximal effect; % is set by controls: 0 for no effect and ±100 for the full control effect; nearly all actives have a fitted effect of over 55% in size
#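 Inverse agonists were sought by their lowering of basal cAMP reporter luciferase output in HEK293 cells stably carrying constitutively active human GLP-1R, after 24 h compound treatment.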
# mIDH1 inhibitor – blocks human mutant IDH1 R132H enzyme. Potency, µM (series often up to 76.6 µM), inactives show at the top dose activity change, negative = inhibition, most hits filed as inhibitors. AID 602179. 0.093% of 390,000 active. IDH1-R132H enzyme, NADPH consumption, diaphorase/resazurin fluorescence. O75874; note: potency is the fitted concentration of half-maximal effect; % is set by controls: 0 for no effect and ±100 for the full control effect; nearly all actives have a fitted effect of over 65% in size
#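 IDH1-R132H (0.5 ug/mL) preincubated 30 min with compound, then NADPH (0.016 mM) and alpha-KG (2 mM) added; 80 min at RT, pH 7.5. Remaining NADPH coupled via diaphorase/resazurin to fluorescence (540/590 nm); concentration-response curves normalized to no-enzyme control.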
# LDHA inh – blocks human lactate dehydrogenase A | AID 1347041 | activity change, % (values are at about 110 or 230 µM) | 0.15% of 480,000 active | P00338 | purified LDHA, NADH/diaphorase-resazurin fluorescence; hits give low values; in the data active = activity change below about -30%; inconclusive = mostly about -25% to -30%;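 note: plate controls were DMSO wells for no effect and wells without enzyme for full effect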
#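 Enzyme activity of human lactate dehydrogenase 5 (2 nM; 0.06 mM NADH, 0.2 mM pyruvate, 5 min, RT) is measured via a resazurin/diaphorase fluorescence readout of residual NADH.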
# PTHR1 ag – agonists of human PTHR1 parathyroid hormone receptor; Q03431; HEK293 GP2 PTHR1 cells, GloSensor cAMP luminescence, 1 h; Potency, µM (titrated, usually from 115 µM), for inactives: at the top dose activation, hits mostly activators; 0.075% of 410,000 active; note: potency is the fitted concentration of half-maximal effect; nearly all actives have a fitted effect of over 55% in size
# Target sequence (Q03431 whole entry, looked up): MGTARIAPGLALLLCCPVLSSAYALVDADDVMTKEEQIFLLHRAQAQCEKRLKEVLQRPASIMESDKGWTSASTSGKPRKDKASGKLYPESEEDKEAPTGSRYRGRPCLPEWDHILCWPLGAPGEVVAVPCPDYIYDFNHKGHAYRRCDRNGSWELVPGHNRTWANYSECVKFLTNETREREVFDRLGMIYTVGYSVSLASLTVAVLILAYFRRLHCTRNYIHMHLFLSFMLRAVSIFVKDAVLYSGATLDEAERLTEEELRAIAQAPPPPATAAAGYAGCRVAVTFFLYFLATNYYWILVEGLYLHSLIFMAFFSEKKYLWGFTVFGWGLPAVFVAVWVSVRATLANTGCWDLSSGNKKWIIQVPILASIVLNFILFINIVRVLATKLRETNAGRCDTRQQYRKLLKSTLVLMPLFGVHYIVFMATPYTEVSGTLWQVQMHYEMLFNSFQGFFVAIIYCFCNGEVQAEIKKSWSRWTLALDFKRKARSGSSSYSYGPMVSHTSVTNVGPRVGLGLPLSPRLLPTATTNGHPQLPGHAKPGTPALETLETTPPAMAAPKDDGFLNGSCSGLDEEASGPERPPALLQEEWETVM
#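 HEK-293-derived GP2 cells expressing PTHR1 and a GloSensor cAMP reporter, 3,000/well, plated overnight, given luciferin plus IBMX (each 0.5 mM as added) for 1 h at 37 °C, then compound for 1 h at 37 °C. Luminescence was read after 15 min at room temperature.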
# GLP1R ag – agonists of human GLP-1 receptor; HEK293 GLP-1R CRE-luciferase, luminescence, 4-6 h; cells express a hypersensitive GLP-1R form; Potency, µM (series often up to 45.6 µM), for the others: at the top dose activation, most hits filed as activators; P43220; AID 624172; 0.007% of 380,000 active; note: potency is the fitted concentration of half-maximal effect; % of control where 0% means no effect
# The depositor's hits bear a star; i = inactive; ? = inconclusive; . = not tested or not shown; [ ] = remark or other dose. Unless noted, calls come from the whole dose curve; as a rule, active = well fitted curve in the direction sought with a large enough effect; inconclusive = small, poorly fitted or top-dose-only effect, or another doubt; inactive = no such curve, though single readings can be large; an effect the other way counts as inactive or inconclusive.
SMILES,GLP1R cytotox,GLP1R inv ag,mIDH1 inhibitor,LDHA inh,PTHR1 ag,GLP1R ag
O=C(NC(=S)Nc1ccc(Cl)cc1)c1ccccc1,-1%,14%,-13%,-9,i,20%
CCC(C(=O)Nc1ccc(C(=O)OC)cc1)n1nc(-c2ccc(C)cc2)c2c(c1=O)CCCC2 (stereo unspecified),2%,2.5µM*,5%,3,-60%,.
COc1ccccc1N(C)S(=O)(=O)c1ccc(C(=O)OCC(=O)Nc2ccccc2F)cc1,-15%,-38%,8%,-3,-12%,0%
O=C(Nc1cccc(Cl)c1)c1ccc2c(c1)CCC2,.,.,.,9,.,.
O=C(Nc1ccc(F)cc1)C(NC1CCCCC1)c1ccccc1 (stereo unspecified),19%,7.9µM*,-3%,-8,i,8%
O=C(COC(=O)C1CCN(/C=C/C(=O)C(F)(F)F)CC1)NC(c1ccccc1)c1ccccc1,.,.,.,-1,.,.
Cc1ccn2c(c1)nc(=S)n2C(=O)c1ccccc1,-19%,2.5µM*,2%,-1,-36%,-12%
CC(C)C1C(=O)N(Cc2cn(Cc3ccco3)nn2)CCS(=O)(=O)N1Cc1ccc(-c2ccc(Cl)cc2)cc1 (stereo unspecified),?,4µM*,-5%,-1,-10%,4%
Cn1c(=O)c2c(ncn2CC(=O)N2CC(C(=O)N3CCOCC3)Oc3ccccc32)n(C)c1=O (stereo unspecified),.,.,.,6,.,.
Cc1cc(OCC(=O)Nc2ccccc2N2CCCC2)ccc1C(C)C,18%,11µM*,4%,1,i,25%
COc1nccnc1NS(=O)(=O)c1ccc(NC(=S)NC(=O)/C=C/c2ccc(F)cc2)cc1,18%,17%,14%,-3,-13%,-2%
O=C(O)CCNS(=O)(=O)/C=C/c1ccccc1,.,.,.,-8,.,.
O=C(NCCc1ccccc1)c1cc(-c2cccnc2)nc2ccccc12,.,.,.,-5,.,.
CCCCc1nnc2sc(-c3ccc(OCC)c(OCC)c3)nn12,.,.,.,5,.,.
Cc1nn(-c2ccc(C(F)(F)F)cn2)c(C)c1Oc1ccccc1O,-30%,7.9µM*,7%,-3,i,-1%
CCc1cccc(CC)c1NC(=O)Cn1cnc2c1c(=O)n(C)c(=O)n2C,.,.,.,-2,.,.
CCCCc1nc(NCCNC(=O)c2ccccc2)c(C#N)c2c1CSC(C)(C)C2,?,8.9µM*,-1%,4,-8%,-34%
O=C(NCCCCCCNC(=O)OCc1ccccc1)OCc1ccccc1,0%,17%,0%,-15,-15%,-1%
CC(C)(C)c1ccc(-c2nnc(SCC(=O)N3CCC3)n2C2CCCC2)cc1,.,.,.,16,.,.
CN(C)c1nc2c(c(=O)n(C)c(=O)n2C)n1CC(=O)c1ccccc1,.,.,.,6,.,.
CCOc1ccc(C(C)NC(=S)NC2CCCCC2)cc1 (stereo unspecified),11µM*,?,8%,-1,-17%,-5%
Cc1nn(Cc2ccc(Cl)cc2)c(C)c1NC(=O)COCc1cc(-c2ccco2)on1,.,.,.,5,.,.
Cc1nc2c(cnn2C(C)C)cc1C(=O)Nc1nc(-c2ccc3c(c2)OCO3)cs1,.,.,.,8,.,.
Cc1onc(-c2ccccc2)c1CNC(=O)Nc1cccc(Cl)c1,-7%,8.9µM*,-7%,-3,-24%,13%
Cn1ncc2c(O/N=C(\N)c3ccc(C(C)(C)C)cc3)ncnc21,10µM*,?,5%,8,-22%,-2%
SMILES,GLP1R cytotox,GLP1R inv ag,mIDH1 inhibitor,LDHA inh,PTHR1 ag,GLP1R ag
Cc1cccc(N2CCN(S(=O)(=O)c3cc(-c4cc(C)no4)ccc3C)CC2C)c1 (stereo unspecified),-12%,4µM*,0%,-2,-7%,-3%
O=C(OCc1ccccc1)N1CCC2CC1c1cc(NCCc3ccccc3)ccc12 (stereo unspecified),22%,11µM*,-1%[38.3 µM],-4,i,-4%
COC(=O)c1c(C)[nH]c(C(=O)N2CCCC2c2ccc(OC)c(OC)c2)c1C (stereo unspecified),.,.,.,-17,.,.
O=C1CC(c2nc3ccccc3n2CCCCOc2ccccc2)CN1c1ccccc1Cl (stereo unspecified),-17%,10µM*,18%,5,-32%,.
CC(C)NC(=O)c1ccc(CSCc2ccccc2Cl)o1,-20%,8.9µM*,10%,-3,-18%,12%
COc1ccc(OCC(=O)Nc2c(C(=O)N(CCN(C)C)Cc3ccco3)oc3ccccc23)cc1,10%,7.9µM*,15%,2,?,5%
Cn1c(SCC(=O)N2CCc3ccccc3C2)nnc1-c1ccncc1,-12%,-2%,1%,-6,i,1%
O=C(Nc1nnc(C2CC2)s1)C(Oc1ccccc1)c1ccccc1 (stereo unspecified),.,.,.,1,.,.
Cc1ccc(CNC(=O)CCCNC(=O)C(C)(C)C)cc1,.,.,.,0,.,.
O=C(COc1ccc(/C=N/NC(=O)c2cc3ccccc3o2)cc1Cl)Nc1ccccc1,?,4.5µM*,2%,-11,-4%,-1%
COc1ccc(-c2csc(/C(C#N)=C/c3ccccc3C(F)(F)F)n2)cc1OC,.,.,.,4,.,.
COC(=O)c1ccc(C(=O)N2CCCC(Nc3ccc(C(C)C)cc3)C2)cc1 (stereo unspecified),-15%,-24%,9%,0,-5%,0%
Cc1cc(C)cc(NC(=S)NCC2CCN(C(C)c3ccccc3)C2)c1 (stereo unspecified),-28%,10µM*,-2%,-3,i,7%
CCc1nc(C)ccc1OCC(=O)NCCCN(C)C,1%,8%,0%,-33*,25%[57.5 µM],0%
Cc1cc2nc(SCC(=O)Nc3cc(C(F)(F)F)ccc3Cl)[nH]c(=O)c2[nH]1,.,.,.,-8,.,.
COc1cc(/C=C(\C#N)C(=O)c2ccc(O)c(O)c2)cc(I)c1O,-7%,37%,4%,-44*,i,-4%
Cc1ccc(NC(=O)CN2CCC(Cc3ccccc3)CC2)cc1S(=O)(=O)N(C)C,-13%,8.9µM*,-4%,-18,-37%,-3%
Cc1ccccc1Nc1c(-c2ccc(N3CCOCC3)cc2)nc2ccc(Cl)cn12,16%,10µM*,8%,2,-9%,.
NC(=O)c1cccc(-c2ccnc3c2CC(C(=O)NCc2ccccc2)O3)c1 (stereo unspecified),-27%,5µM*,.,-4,-16%,1%
CCOC(=O)c1oc2ccccc2c1COC(=O)C1COc2ccccc2O1 (stereo unspecified),.,.,.,1,.,.
CCOC(=O)c1c(C)[nH]c(C(=O)C(C)N(C)Cc2ccccc2Cl)c1C (stereo unspecified),.,.,.,9,.,.
CCOC(=O)c1cc(-c2ccc(F)cc2)n(CCC(=O)NCc2ccc(C)cc2)c1C,-6%,10µM*,-10%,-8,-2%,.
